Data as given in PubChem BioAssay AID560 (The Scripps Research Institute Molecular Screening Center, 2006).
Out of some 65,000 compounds screened, about 980 (1.5%) were called active. The list comes from a sample in which actives are over-represented; it also holds similar structures and randomly drawn compounds. Values without a mark were called inactive.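 How the source made its calls: active means activation above the mean of all tested compounds plus 3 SD (cut at about 49% in these data); inactive means the rest.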

Biological target: Nuclear receptor ROR-alpha (Homo sapiens) (UniProt P35398)
Assay: activators of orphan receptor RORA, primary screen, cell-based, luminescence (AID 560);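 further: 0% = DMSO-treated RORA cells and 100% = added signal equal to DMSO minus mock-transfected cells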
Conditions: CHO-K1 Gal4-RORA LBD luciferase reporter, at 10 µM, stronger effect = higher value, percent increase over mock-subtracted basal signal

Sequence of Nuclear receptor ROR-alpha (Homo sapiens) (P35398 whole entry, looked up): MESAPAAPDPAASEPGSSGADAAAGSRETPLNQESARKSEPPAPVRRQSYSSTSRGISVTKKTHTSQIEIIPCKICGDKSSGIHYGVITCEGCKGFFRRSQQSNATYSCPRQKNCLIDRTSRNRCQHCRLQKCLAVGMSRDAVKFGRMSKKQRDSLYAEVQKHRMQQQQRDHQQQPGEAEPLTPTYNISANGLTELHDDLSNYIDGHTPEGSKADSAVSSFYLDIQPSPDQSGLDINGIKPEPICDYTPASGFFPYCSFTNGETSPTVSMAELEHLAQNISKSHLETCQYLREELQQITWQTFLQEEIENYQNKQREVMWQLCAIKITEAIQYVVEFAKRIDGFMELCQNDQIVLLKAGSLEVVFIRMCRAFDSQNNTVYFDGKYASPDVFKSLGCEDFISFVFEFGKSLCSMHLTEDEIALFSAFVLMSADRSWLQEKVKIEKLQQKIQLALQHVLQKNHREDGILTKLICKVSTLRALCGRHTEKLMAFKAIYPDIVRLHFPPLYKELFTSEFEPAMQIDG

SMILES	activation
Nc1c(C(=O)NCc2ccccc2)nnn1Cc1cccc(Cl)c1	9.8%
Cc1noc(C)c1C(=O)Nc1ccccn1	-8.4%
O=C(CN1CCOCC1)N1CCCc2c1c(=O)oc1ccc(OCc3ccccc3)cc21	-15.9%
COc1ccc(Nc2oc(-c3ccccc3Cl)nc2C#N)cc1	98.6% (active)
O=c1/c(=C/c2ccc(CNS(=O)(=O)c3ccccc3)o2)sc2n1CCN=2	-17.5%
Clc1ccc(Nc2nc(-c3cccs3)cs2)nc1	41.7%
Nc1ccc(-c2nnc(-c3ccc(-c4ccccc4)cc3)o2)cc1	60.7% (active)
O=C(NCCCNC(=O)NC1CCCCC1)NC1CCCCC1	-10.6%
O=C(NCCN1CCOCC1)[C@H](Cc1ccccc1)N1C(=O)c2ccccc2C1=O	3.1%
Cc1cccc(NC(=O)c2ccccc2NC(=O)C(C)(C)C)n1	17.7%
O=C(NCCCN1CCCCCC1)c1ccc(N2CCCC2=O)cc1	-16.9%
O=C(CSc1nc2ccccc2[nH]1)c1cccs1	56.5% (active)
CN(C)c1ccc(CNC23CN4CN(CN(C4)C2)C3)cc1	-19.1%
CCOC(=O)c1cnc(SCC(=O)NCc2ccco2)nc1N	-10.7%
CCn1c(CSc2ncccn2)nnc1SCC(=O)N1c2ccccc2CC1C (stereo not given)	-7.8%
O=C(NC12CC3CC(CC(C3)C1)C2)N1CCCC(CO)C1 (stereo not given)	-9.5%
CC(=O)N1CCN(c2ccc(NCc3ccc(C(C)C)cc3)cc2)CC1	-17.3%
O=C(CSCc1cccs1)N1CCCC1	22.9%
O=S(=O)(c1cccs1)N1CCc2ccccc2C1	-7.5%
CC(=O)N1CSCC1C(=O)O (stereo not given)	15.8%

SMILES	activation
N#C/C(=C1\CCCN1)c1nc(-c2ccccc2)cs1	6.4%
O=C(COC(=O)C12CC3CC(CC(C3)C1)C2)NCc1ccco1	-21.1%
CCOc1ccc(Nc2oc(Cc3ccccc3)nc2C#N)cc1	25.8%
Oc1ccc(Cl)cc1/C=N/c1nc2ccccc2[nH]1	51.7% (active)
OCCCN1c2ccccc2Nc2nnc(-c3ccccc3)cc21	56.8% (active)
Brc1ccc(Nc2c3c(nc4ncnn24)CCC3)cc1	-16.4%
c1ccc(-n2ncc3c(N4CCCC4)ncnc32)cc1	-23.2%
O=C(Nc1cccc(-c2nnc(-c3ccccc3)o2)c1)C1CCCO1 (stereo not given)	61.1% (active)
COc1ccc(C2C(C(=O)Nc3ccccc3OC)=C(C)Nc3nnnn32)c(OC)c1 (stereo not given)	7.2%
CCn1c(SCCC(C)C)nnc1-c1c[nH]c2ccccc12	8.7%
O=C(c1cccs1)N1CCN(C(=O)N2CCOCC2)CC1	8.8%
O=C(Nc1nnc(CCc2ccccc2)s1)C1CCCO1 (stereo not given)	0.2%
CCCC(=O)N=c1sc2cccc(F)c2n1C	5.7%
CCc1ccc(N2CC(C(=O)NC3=NCCS3)CC2=O)cc1 (stereo not given)	-23.3%
COc1ccccc1NC(=O)c1ccc(C)s1	48.9% (active)
CCOC(=O)c1cc(NC(=O)c2cccnc2)cc(C(=O)OCC)c1	-17.2%
CC(C)OC(=O)c1sc2nc3c(cc2c1N)C(=O)CCC3	47.6%
Cn1nnc2cc(C(=O)NCCC3=CCCCC3)ccc21	18.1%
CCOC(=O)c1nc(-c2ccc3c(c2)OCO3)[nH]c1C	66.7% (active)
Cc1cc(Cl)c(S(=O)(=O)NCCC(=O)O)cc1OCC(N)=O	-22.1%
